Results on 65 compounds are retold here after PubChem BioAssay AID686978 (National Center for Advancing Translational Sciences (NCATS), 2013).

Molecules are shown by their SMILES. About 64,000 (15%) of roughly 420,000 compounds were called active. Not shown: some 27% with an inconclusive outcome. Calls come from the whole dose curve; as a rule, active = well fitted inhibition curve with a large enough effect; inconclusive = small, poorly fitted or top-dose-only effect; inactive = flat fitted curve, though single readings scatter. These entries were drawn from the full list. Where a call stands in place of a potency, no number is given.
Potency is the fitted concentration of half-maximal effect.

The experiment is described as follows: qHTS for Inhibitors of human tyrosyl-DNA phosphodiesterase 1 (TDP1): qHTS in cells in absence of CPT. Note: nearly all actives have a fitted effect of over 55% in size. The settings on record: DT40 Tdp1-/- hTDP1 cells, no CPT, ATP luminescence, 48 h; activity change, negative = growth inhibition: at 46.2 µM (top of the series). In a few lines:
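DT40 Tdp1-/-;hTDP1 cells, no CPT (DMSO vehicle only), 400 cells/well; compounds pin-transferred; ≥48 hr, 37 °C; CellTiter-Glo 30 min RT dark, luminescence read.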
(In general: qHTS replaces the single test concentration by a dilution series.)
Take `CC[C@H]1OC(=O)[C@H](C)[C@@H](O[C@H]2C[C@@](C)(OC)[C@@H](O)[C@H](C)O2)[C@H](C)[C@@H](O[C@@H]2O[C@H](C)C[C@H](N(C)C)[C@H]2O)[C@](C)(O)C[C@@H](C)[C@@H]2N[C@@H](COCCOC)O[C@H]([C@H]2C)[C@]1(C)O`: the Potency entry was “inactive”.

With `CC(=O)NC(=O)c1ccccc1O`, the Potency result is “inactive”.

For the compound `COC(=O)Cc1cnc(NC(=O)CSc2nc(C(C)C)cc(=O)[nH]2)s1`, the Potency entry is “inactive”. For `CC(=O)Oc1ccc(C(=O)Nc2nccs2)cc1`, the Potency result is “inactive”.

Regarding `COC(=O)c1c(C(=O)OC)c2n(c1C)CCS2`, the Potency entry was “inactive”. `Cc1cc(C(F)F)nn1CC(=O)NC1CCCCCC1`: the Potency entry was “inactive”.

Take `O=C(NCc1cccnc1)C12CC3CC(CC(C3)C1)C2`: the Potency entry was “inactive”. As for `COc1cc(OC)cc(C(=O)NNC(=O)CNC(=O)c2ccc(Br)o2)c1`, the Potency result is “inactive”. Then `CCOc1ccc(NC(=O)N(CCC(C)C)C(C)c2ccco2)cc1` (stereo not given), with 20.6 µM (active); and `CC1(C(=O)NS(=O)(=O)c2cccc(F)c2)CCN1C(=O)c1cccc2ccccc12` (stereo not given), with “inactive”; and `C/C(=N/OC(=O)c1cccc(C(F)(F)F)c1)c1cnccn1`, with “inactive”. With `Cc1nc2ccccn2c1C(=O)NN=C1CCN(C)CC1` the entry was “inactive”. On to `CCOC(=O)NCc1ccc2c(c1)OCO2`, for which the Potency result is “inactive”. Turning to `COc1ccc2oc(=O)cc(-c3cc4ccccc4o3)c2c1`, the Potency entry was “inactive”.

For `CC(NCC(=O)Nc1ccccc1C(=O)NC1CC1)c1ccccc1Cl` (stereo not given), the Potency entry was “inactive”. In the case of `CCc1c(C)[nH]c(=S)c(C#N)c1C`, the Potency entry is “inactive”.

In the case of `CC1(C)Cc2nc3sc4c(SCC(=O)NC(c5ccccc5)c5ccccc5)ncnc4c3cc2CO1`, the Potency is 8.2 µM (active).

Regarding `O=C(Cn1cc(C(=O)c2cccs2)c2ccccc21)NCc1cccs1`, the Potency entry is “inactive”.

Take `Cc1cccc(NC(=O)CSc2nc3c(oc4ccccc43)c(=O)n2-c2ccc(F)cc2)c1`: the Potency entry was “inactive”. With `Cc1ccc(C(=O)Nc2nnc(C3=COCCO3)o2)cc1C`, the Potency is 23.1 µM (active). Take `C=CCOC(=O)c1ccccc1C(=O)OCC=C`: the Potency result was “inactive”. Consider `CCCCC(CC)CNC(=O)C1CCN(S(=O)(=O)c2cccc3nsnc23)CC1` (stereo not given), for which the Potency entry was “inactive”. Then `CC(=O)c1ccc(NC(=O)c2sc3nc4n(c(=O)c3c2C)CCCCC4)cc1`, with 13 µM (active); and `O=C(CSCc1c(F)cccc1Cl)NCC1CCCO1` (stereo not given), with “inactive”. On to `CSc1nc(Nc2ccc(F)cc2)cc(-c2ccccc2)n1`, for which the Potency was 23.1 µM (active). Take `COc1ccc(Oc2coc3cc(OC(=O)c4cncc(Br)c4)ccc3c2=O)cc1`: the Potency entry is “inactive”. With `CCC1CCCCN1C(=S)NC(=O)c1ccco1` (stereo not given), the Potency result was “inactive”. Consider `CSc1ccccc1NC(=O)CCS(=O)(=O)c1nc(-c2cccs2)cc(C(F)(F)F)n1`, for which the Potency is 11.6 µM (active). With `O=C1OCCC1=COCCCCOC=C1CCOC1=O` the entry was “inactive”; with `COc1ccc(C(=NN)c2ccc(OC)cc2)cc1`, “inactive”; with `CCOC(=O)c1c(C)[nH]c(C(=O)OCC(=O)c2ccc(OC)cc2OC)c1C`, “inactive”. `Cc1cc(C)c[n+](-c2nc3ccccc3nc2[N-]S(=O)(=O)c2cccs2)c1`: the Potency result is “inactive”. As to `CCc1cccc(NC(=O)COC(=O)c2cc(=O)c3ccccc3o2)c1`, the Potency result is “inactive”. Turning to `Cc1ccc(C)c(N2C(=O)CS/C2=N\NC(=O)c2ccccc2Cl)c1`, the Potency result is “inactive”.

In the case of `Cc1cc(C)c(S(=O)(=O)c2ccc(F)cc2C)c(=O)[nH]1`, the Potency result is “inactive”. On to `CCOCCCN(C(=O)Cn1nnc(-c2ccc(OC)c(OC)c2)n1)C(CC)C(=O)NC1CCCC1` (stereo not given), for which the Potency entry was “inactive”. Take `COc1ccc(OCC(=O)N2CCN(C(=O)COc3ccccc3)CC2)cc1`: the Potency entry was “inactive”.

As for `CCCCNC(=O)c1c[nH]c2ccc(S(=O)(=O)Nc3ccc(OCC)cc3)cc2c1=O`, the Potency entry is “inactive”. With `Cc1ccc(-c2nc3c(cnn3-c3ccccc3)c(=O)o2)cc1` the entry was “inactive”; with `COc1ccc(-n2ncc3c(SCC(=O)NNC(C)=O)ncnc32)cc1`, “inactive”; with `Cc1cc(OCCCN2CCN(Cc3ccccc3)CC2)ccc1[N+](=O)[O-]`, 11.6 µM (active).

Take `CCOc1ccccc1-n1c(SCC(=O)N2CCCC2)nnc1-c1ccoc1C`: the Potency result was “inactive”.

`Cc1ccc(S(=O)(=O)NCc2cn3ccsc3n2)c(C)c1`: the Potency entry was “inactive”.

`Cc1ccccc1N1CCN(C(=O)c2cccnc2)CC1`: the Potency entry is “inactive”.

In the case of `O=C(O)CCCCCCCCCC[n+]1ccccc1`, the Potency entry is “inactive”.

For the compound `COc1cccc(Cn2c(SCc3ccc(C(=O)N4CCC(C)CC4)cc3)nc3ccncc32)c1`, the Potency is 20.6 µM (active). With `COc1ccc(N2CCN(C(=O)CSCc3nc(-c4ccccc4Cl)oc3C)CC2)cc1` the figure was 16.4 µM (active). Then `COc1ccc(OC)c(-c2c(=O)n(OCc3ccccc3Br)c3ccccc3[n+]2[O-])c1`, with 23.1 µM (active); and `O=C(NCc1cccnc1)c1ccc2nc([C@@H]3O[C@H](CO)[C@H](O)[C@H](O)[C@H]3O)[nH]c2c1`, with “inactive”. Take `Cc1nc(SCC(=O)c2ccccc2)c([N+](=O)[O-])[nH]1`: the Potency entry was “inactive”. With `COCCCN(C(=O)CSCc1ccc(C)cc1)c1c(N)n(Cc2ccccc2)c(=O)[nH]c1=O` the entry was “inactive”; with `NC(=O)c1ccc(NC(=O)COC(=O)C(Cc2ccccc2)NC(=O)c2ccccc2)cc1` (stereo not given), “inactive”. For `COC(C(=O)Nc1ccc(C(C)=O)cc1)c1ccccc1` (stereo not given), the Potency entry was “inactive”. Then `CCN(C(=O)CSc1nnc(-c2ccc(OC(F)F)cc2)n1N)C1CCS(=O)(=O)C1` (stereo not given), with “inactive”.

As to `COc1ccc(C(=O)CSc2nc(C)cc(C)n2)cc1[N+](=O)[O-]`, the Potency entry is “inactive”.

In the case of `Cc1cccc(C)c1OCC(=O)NC(Cc1c[nH]c2ccccc12)C(=O)O` (stereo not given), the Potency result is “inactive”. In the case of `CCCCNC1(C#N)CCN(Cc2ccccc2)CC1`, the Potency result was “inactive”. With `OC(COCCC12CC3CC(CC(C3)C1)C2)CN1CCCCC1` (stereo not given) the figure was 16.4 µM (active); with `Cc1cc(NS(=O)(=O)c2ccc(NC(=O)c3cccc(OC(F)F)c3)cc2)nc(C)n1`, “inactive”.

In the case of `Cc1ccc(S(=O)(=O)N2CCN(C)CC2)cc1C(=O)NC1CCCCC1`, the Potency result is “inactive”.

For `Cc1cc(NC(=O)CCS(=O)(=O)c2ccc(F)cc2)no1`, the Potency entry is “inactive”.

For the compound `COC(=O)Nc1ccc(S(=O)(=O)N2CCN(CCN3C(=O)C4C5C=CC(C5)C4C3=O)CC2)cc1` (stereo not given), the Potency entry was “inactive”. For `COc1ccc(OC)c(NC(=O)CSc2nc3cccnc3n2C)c1`, the Potency was 16.4 µM (active). As to `CCc1ccc(NC(=O)C2CCCN2S(=O)(=O)c2ccc3nc(-c4ccccc4)[nH]c3c2)cc1` (stereo not given), the Potency was 23.1 µM (active).

In the case of `O=C(CCC(=O)Nc1ccccc1)N/N=C/c1ccccc1F`, the Potency entry was “inactive”.
